KB-3-1 cytotox = KB-3-1 parental cell cytotoxicity; actives 1.4% (n = 400,000); KB-3-1 viability, CellTiter-Glo ATP luminescence, 72 h; AID 1347075; Potency, µM (titrated, usually from 46.1 µM), usual class: cytotoxic; also: nearly all actives have a fitted effect of over 60% in size
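Parental KB-3-1 viability, qHTS format: 72 h compound exposure, 37 °C; CellTiter-Glo; media-only wells and DMSO plates as controls; concentration-effect fits on corrected data.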
HT1080 IDH1KD tx = HT-1080 IDH1 knockdown cell toxicity (counter line). Potency, µM (highest dose often 46.1 µM), without a hit: top-dose activity, negative = toxicity, actives largely listed as cytotoxic. HT-1080 IDH1 knockdown viability, ATP luminescence, 48 h. actives 2% (n = 360,000);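 also: 0% = DMSO wells and -100% = cell-free medium wells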
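In this qHTS, HT-1080 cells depleted of IDH1 are exposed for 48 h at 37 °C to compound titrations. Toxicity is scored from CellTiter-Glo luminescence, with DMSO as full viability and medium alone as none.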
DT40 TDP1 no CPT = qHTS for Inhibitors of human tyrosyl-DNA phosphodiesterase 1 (TDP1): qHTS in cells in absence of CPT; DT40 Tdp1-/- hTDP1 cells, no CPT, ATP luminescence, 48 h; Potency, µM (doses to about 46.2 µM), for inactives: top-dose activity change, negative = growth inhibition, actives largely listed as inhibitors; actives 15% (n = 420,000); AID 686978, 2013; also: nearly all actives have a fitted effect of over 55% in size
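Seeded 400 DT40-hTDP1 cells/well (vehicle DMSO, no 20 nM CPT); pinned compounds; ≥48 hr at 37 °C; CellTiter-Glo luminescence as viability measure.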
HT1080-NT tox = kills 2HG-producing HT-1080-NT fibrosarcoma cells; HT-1080-NT fibrosarcoma viability, CellTiter-Glo ATP luminescence, 48 h; Potency, µM (top dose mostly 46.1 µM), without a hit: at the top dose activity, negative = less viability, hits mostly cytotoxic; actives 1.6% (n = 360,000);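 also: NT is the 2HG producing partner of a matched IDH1 knockdown line; 0% = DMSO-treated cells and -100% = media-only wells without cells; nearly all actives have a fitted effect of over 55% in size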
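Viability of the 2HG-overproducing fibrosarcoma line after 48 hours of compound exposure at 37 degrees C was determined by luminescence with CellTiter-Glo, and concentration-effect curves were then fitted and categorized.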
DT40 TDP1 CPT = DT40-hTDP1 cell growth loss with CPT; Potency, µM (doses to about 46.2 µM), for inactives: top-dose activity change, negative = growth inhibition, usual class: inhibitors; AID 686979; chicken DT40 Tdp1-/-;hTDP1 cells + 20 nM CPT, ATP luminescence, 48 h; actives 12% (n = 420,000); also: nearly all actives have a fitted effect of over 55% in size
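Cell growth measured by CellTiter-Glo luminescence after a minimum 48 h, 37 C compound exposure with 20 nM CPT in Tdp1-knockout DT40 cells stably expressing hTDP1, seeded 400/well; qHTS titration format.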
KB-V1 MDR tox = KB-V1 MDR subline cytotoxicity; KB-V1 MDR cells viability, CellTiter-Glo, 72 h; Potency, µM (titrated, usually from 46.1 µM), usual class: cytotoxic; actives 3.4% (n = 400,000); AID 1347076; also: nearly all actives have a fitted effect of over 60% in size
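Readout: CellTiter-Glo luminescence, 10 min after addition. Cells: KB-V1 MDR subline, 72 h at 37 degrees C with compound. Analysis: corrected, normalized data fitted to concentration-effect curves.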
* hit, by the source's call; i = inactive; ? = inconclusive; / = no result shown. This is a sample that favours compounds with a hit; in the whole collection about 19% have one here. Calls follow the shape of the dose curve; as a rule, active = well fitted curve in the direction sought with a large enough effect; inconclusive = small, poorly fitted or top-dose-only effect, or another doubt; inactive = no such curve, though single readings can be large; an effect the other way counts as inactive or inconclusive. Unless noted, % is scaled to controls: 0 for no effect and ±100 for the full control effect; potency is read from the fitted curve at half-maximal effect.

SMILES	KB-3-1 cytotox	HT1080 IDH1KD tx	DT40 TDP1 no CPT	HT1080-NT tox	DT40 TDP1 CPT	KB-V1 MDR tox
c1ccc2c(c1)CCc1c-2nc2ccccc2c1N1CCOCC1	i	-20%	?	0%	12µM*	i
CCn1c2ccccc2c2cc(NC(=O)c3cccc(OC)c3)ccc21	?	?	7.9µM*	13µM*	8.9µM*	?
Cc1ccccc1NC(=O)COc1coc(CN2CCCc3ccccc32)cc1=O	i	-8%	15µM*	-1%	21µM*	?
Cc1ccc(CNC(=O)NC2COc3ccccc3C2)cc1 (configuration not stated)	i	/	-22%	/	-10%	i
COc1ccccc1NC(=O)CN1CCN(CC(=O)Nc2ccc(C)c(F)c2)CC1	i	-14%	16µM*	5%	16µM*	i
CCCOC(=O)c1cccc(NC(=O)C(C)(C)C)c1	i	-11%	?	-1%	?	i
C/C(=N\Nc1cc(C)nc(NCc2ccccc2)n1)c1ccc([N+](=O)[O-])cc1	i	-2%	9.2µM*	2%	13µM*	i
COC(=O)c1ccc(N2CCN(c3ccccc3)CC2)c(N)c1	i	7%	?	13%	?	i
CCOc1ccc(OCCC(=O)OCC(=O)Nc2ccc3c(c2)OCCO3)cc1	i	2%	-2%	0%	5%	?
CS(=O)(=O)Nc1cccc(-c2nc(N3CCOCC3)c3ccccc3n2)c1	/	/	-20%	/	-12%	/
Cc1cccc(C)c1NC(=O)Cn1cc(S(=O)(=O)Cc2ccc(F)cc2)c2ccccc21	i	/	-10%	/	?	i
CC1CCN(C(=O)CN2C(=O)C(C)(C)Oc3ccc(C(=O)NC(C)C)cc32)CC1	i	-1%	-5%	3%	9%	i
COc1cc(C(F)(F)F)c(C(=O)N(C)Cc2cc(Cl)cc(Cl)c2)cn1	i	-8%	15µM*	11%	?	?
CCc1ccc(NS(=O)(=O)c2ccc3[nH]c4c(c3c2)CCCCCC4)cc1	i	/	?	/	?	i
Brc1cccc[n+]1Cc1ccccc1C[n+]1ccccc1Br	i	/	-25%	/	?	i
O=c1c(N2CCN(c3cccc(Cl)c3)CC2)csc2ccccc12	i	/	?	/	?	i
CCN(c1cccc(C)c1)S(=O)(=O)c1ccc2c(c1)CCCN2C(C)=O	i	-16%	?	-18%	-28%	?
Cc1ccc(C)c(OCC(O)CN2CCc3ccccc3C2)c1C (configuration not stated)	i	9.2µM*	3.7µM*	?	6.5µM*	i
COc1ccc(CCNC(=O)Cn2c(=O)c3sccc3n(CC(=O)Nc3cccc(C(F)(F)F)c3)c2=O)cc1OC	/	/	-7%	/	-12%	/
COc1ccc2cc3cc(C(=O)N4CCN(c5cccc(Cl)c5)CC4)sc3nc2c1	i	/	-12%	/	-2%	?
CCCNC(=O)C1(C)CCCN(Cc2ccc(-c3ccccn3)cc2)C1 (configuration not stated)	i	19%	13µM*	-2%	16µM*	i
Cc1cc(/C=C2\SC(N)=NC2=O)c(C)n1-c1ccccc1	i	0%	?	-2%	?	i
COc1ccc(NS(=O)(=O)c2cc(NC(=O)c3cnc(C)cn3)ccc2N2CCCC2)cc1	i	0%	?	-19%	-24%	4.6µM*
O=c1c2ccccc2sc2ccc(NCCCN3CCOCC3)cc12	i	-14%	23µM*	-13%	?	i
COc1cccc(/C=N/NC(=O)c2cccc([N+](=O)[O-])c2)c1OS(=O)(=O)c1ccccc1	i	-14%	16µM*	-6%	?	10µM*
SMILES	KB-3-1 cytotox	HT1080 IDH1KD tx	DT40 TDP1 no CPT	HT1080-NT tox	DT40 TDP1 CPT	KB-V1 MDR tox
CSc1cccc(NC(=O)CCCNC(=O)c2ccc(Cl)cc2)c1	i	-14%	?	-14%	-4%	i
Fc1ccc(Nc2nc3ccccc3c3nncn23)c(Cl)c1	i	/	?	/	?	i
N#Cc1ccsc1NC(=O)CN(Cc1ccccc1)Cc1ccccc1	?	-6%	15µM*	-3%	21µM*	10µM*
COc1cccc(-c2nc(SCC(=O)Nc3ccc4c(c3)OCCO4)c(-c3ccc(C)cc3)[nH]2)c1	21µM*	/	23µM*	/	?	?
CCc1cc(=O)oc2c(C)c(O[C@@H]3O[C@H](CO)[C@@H](O)[C@H](O)[C@H]3O)ccc12	i	0%	10µM*	-6%	3%	?
CCCS(=O)(=O)Nc1ccc(Nc2c3ccccc3nc3ccccc23)c(OC)c1	?	?	0.16µM*	-9%	0.16µM*	23µM*
CC(C)Sc1ccc(C(=O)Nc2ccc(F)cc2F)cn1	i	-26%	23µM*	-6%	?	i
CSc1ccc(/C=C2\C=Cc3cc([N+](=O)[O-])ccc32)cc1	?	/	16µM*	/	11µM*	i
OB(O)c1csc2ccccc12	i	/	11µM*	/	-4%	i
O=C(CC1SC2=NCCN2C1=O)Nc1ccc(Br)cc1 (configuration not stated)	i	1%	-2%	1%	-2%	i
COc1ccccc1CNc1nc(NCc2ccccc2OC)c2sccc2n1	?	23µM*	15µM*	21µM*	12µM*	?
CCC(C)[C@H](NC(=O)N1CCn2c1nc1ccccc12)C(=O)NCCc1ccccc1 (some centres not stated)	?	-18%	?	-1%	21µM*	i
COc1ccc(OCC(=O)N/N=C/c2cccn2-c2cccc(C(=O)O)c2)cc1	i	5%	-18%	3%	-8%	i
CCCCn1nnnc1C(CCSC)N1CCN(C/C=C/c2ccccc2)CC1 (configuration not stated)	i	-3%	?	-2%	?	?
COc1cc2c(cc1NC(=O)C(C)N1CCN(S(=O)(=O)c3ccc(C)c(C)c3)CC1)oc1ccccc12 (configuration not stated)	i	-1%	-25%	-3%	-7%	i

High-throughput results: PubChem, National Center for Advancing Translational Sciences (NCATS)
